Some test systems named below: PLK2; PLK3; PLK4; PRKCD; PRKCE; PRKCH; PRKCI; PRKCQ; PRKD1; PRKD3; PRKG1; PRKG2; PRKX; PRP4; QSK; RAF1; RET; PRKD2.
Holding throughout (settings): concentration: 1 μM,replicates: in singlicate; n = 1
The subject of a further assay is T1, PRKR.
T1 construct: gene EIF2AK2

The test system of a further assay is T2, PYK2.
T2 construct: gene PTK2B
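Further: KINOMEscan kinase panel screen.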

As for `Cc1cccc(-c2nc(Nc3ccncc3)c3sccc3n2)n1` [GW869641], the “%Inh” value in the assay on PLK2 is on record as 20%; in the assay with PLK3, 13%; with PLK4 it was 23%; in the assay on PRKCD it was 20%; with PRKCE it was 40%; in the assay with PRKCH, 21%. The “%Inh” value worked out at 32% in the assay on PRKCI; 0% in the assay on PRKCQ; 99.3% in the assay with PRKD1; 90.7% in the assay on PRKD3; 7% in the assay on PRKG1; 14% with PRKG2. Further, the “%Inh” value is on record as 54% in the assay on PRKR; 0% in the assay on PRKX; 0% with PRP4; 20% with PYK2; 24% in the assay with QSK; 4% in the assay with RAF1. Further, the “%Inh” value in the assay on RET is on record as 31%.

Consider `NC(=O)c1ccc(-c2cc3ncnc(SCC(=O)O)c3s2)cc1`, for which the “%Inh” value is recorded as 0% in the assay on PLK2; 6% in the assay with PLK3; 56% with PLK4; 0% with PRKCD; 0% in the assay with PRKCE; 0% with PRKCH. The “%Inh” value in the assay with PRKCI, in the assay on PRKCQ, with PRKD1, with PRKD2, in the assay on PRKD3 and in the assay with PRKG1 was 0% each time. The “%Inh” value in the assay with PRKG2 is recorded as 0%; in the assay with PRKR, 100%; with PRKX, 0%; in the assay with PRP4, 44%; with QSK, 0%; in the assay on RAF1 it was 3%. Further, the “%Inh” value in the assay on RET is reported as 0%.

Regarding `C[C@@H](Oc1cc(-n2cnc3cc(-c4cnn(C)c4)ccc32)sc1C(N)=O)c1ccccc1Cl` [GSK580432], the “%Inh” value in the assay on PLK2 stood at 99.5%; in the assay with PLK4 it was 64%; in the assay on PRKCD, 23%; in the assay on PRKCE it was 1%; with PRKCH, 0%; with PRKCI, 46%. Moreover, the “%Inh” value is reported as 35% with PRKCQ; 0% with PRKD1; 0% in the assay on PRKD2; 0% in the assay on PRKD3; 17% in the assay with PRKG1; 2% with PRKG2. For the same molecule, the “%Inh” value came out at 0% in the assay with PRKR; 0% with PRKX; 81% in the assay on PRP4; 0% in the assay with PYK2; 42% in the assay with QSK; 13% in the assay with RAF1. In addition, the “%Inh” value in the assay on RET worked out at 90%.

As to `Cc1ccn2nc(-c3ccc(F)cc3)c(-c3ccncc3)c2c1.Cl` [GW457859], the “%Inh” value in the assay with PLK2 turned out to be 0%; in the assay with PLK3, 0%; in the assay with PLK4, 2%; in the assay on PRKCD, 0%; with PRKCE, 14%; in the assay on PRKCH, 8%. For the same molecule, the “%Inh” value with PRKCI worked out at 18%; with PRKCQ, 8%; in the assay with PRKD1 it was 17%; in the assay with PRKD2 it was 20%; with PRKD3, 30%; in the assay with PRKG1, 0%. Moreover, the “%Inh” value turned out to be 19% in the assay on PRKG2; 12% in the assay with PRKR; 21% with PRKX; 28% with PRP4; 0% in the assay on PYK2; 0% with QSK. Besides, the “%Inh” value amounted to 15% in the assay with RAF1 and 4% with RET.

Turning to `CSc1nccc(-c2c(-c3ccc(F)cc3)ncn2CCCN2CCOCC2)n1.Cl` [SB-217146], the “%Inh” value in the assay with PLK2 was found to be 28%; in the assay with PLK3 it was 44%; with PLK4, 5%; with PRKCD it was 8%; in the assay on PRKCE it was 38%; in the assay on PRKCH it was 0%. Moreover, the “%Inh” value in the assay on PRKCI came out at 14%; with PRKCQ it was 0%; with PRKD1, 0%; in the assay on PRKD2, 1%; in the assay on PRKD3, 0%; with PRKG1, 0%. In addition, the “%Inh” value is reported as 0% in the assay on PRKG2; 0% with PRKR; 0% in the assay with PRKX; 0% in the assay on PRP4; 5% in the assay on PYK2; 5% in the assay on QSK. For the same molecule, the “%Inh” value with RAF1 came to 0%; in the assay on RET, 2%.

As for `Cl.Cl.NC[C@H](CC1CCCCC1)NC(=O)c1ccc(-c2ccnc3[nH]ccc23)s1` [GSK1581428], the “%Inh” value with PLK2 is listed as 0%; in the assay with PLK3 it was 0%; in the assay on PLK4, 41%; in the assay with PRKCD, 100%; with PRKCE, 98.5%; in the assay with PRKCH, 100%. Moreover, the “%Inh” value turned out to be 22% in the assay on PRKCI; 95.3% in the assay with PRKCQ; 91.8% in the assay with PRKD1; 96.7% with PRKD2; 96.2% in the assay with PRKD3; 99.9% in the assay with PRKG1. Further, the “%Inh” value in the assay with PRKG2 is on record as 99.2%; in the assay with PRKR, 13%; with PRKX it was 97.9%; with PRP4, 81%; with PYK2 it was 41%; with QSK, 9%. In addition, the entries for the “%Inh” value in the assay on RAF1 and in the assay with RET were 0% and 38%, respectively.

Regarding `COc1cccc(C2=C(Nc3cccc(Cl)c3)C(=O)NC2=O)c1` [SB-341556], the “%Inh” value in the assay on PLK2 is 0%; in the assay on PLK3, 0%; in the assay on PLK4 it was 8%; with PRKCD, 26%; with PRKCE, 19%; in the assay on PRKCH it was 0%. Also, the “%Inh” value turned out to be 0% in the assay on PRKCI; 17% in the assay with PRKCQ; 0% in the assay on PRKD1; 0% with PRKD2; 6% in the assay with PRKD3; 0% in the assay on PRKG1. The “%Inh” value is recorded as 11% in the assay on PRKG2; 11% in the assay on PRKR; 21% in the assay on PRKX; 25% with PRP4; 16% in the assay with PYK2; 3% in the assay on QSK. In addition, the entries for the “%Inh” value with RAF1 and with RET were 11% and 37%, respectively.

In the case of `CS(=O)(=O)Nc1ccc(-c2ccnc3[nH]ccc23)cc1` [GSK993273], the “%Inh” value in the assay with PLK2 was 0%; in the assay with PLK3 it was 0%; in the assay on PLK4, 21%; in the assay with PRKCD it was 42%; in the assay with PRKCE it was 64%; with PRKCH, 49%. The “%Inh” value is 26% in the assay on PRKCI; 57% with PRKCQ; 0% in the assay with PRKD1; 0% in the assay on PRKD2; 0% with PRKD3; 77% in the assay with PRKG1. Besides, the “%Inh” value with PRKG2 was 77%; in the assay with PRKR, 41%; in the assay on PRKX, 42%; in the assay on PRP4 it was 64%; in the assay with PYK2, 20%; with QSK, 17%. For the same molecule, the “%Inh” value in the assay with RAF1 was found to be 12%; in the assay with RET, 22%.

As for `Cc1n[nH]c2cc(Nc3ccnc(Nc4cccc(CN5CCOCC5)c4)n3)ccc12` [GW682569], the “%Inh” value worked out at 15% in the assay with PLK2; 53% in the assay with PLK3; 72% in the assay on PLK4; 0% in the assay with PRKCD; 51% in the assay on PRKCE; 0% with PRKCH. Moreover, the “%Inh” value in the assay with PRKCI worked out at 26%; with PRKCQ, 0%; in the assay with PRKD1 it was 0%; with PRKD2, 0%; in the assay with PRKD3, 18%; in the assay on PRKG1 it was 0%. Moreover, the “%Inh” value with PRKG2 was 3%; in the assay with PRKR it was 23%; in the assay on PRKX, 0%; in the assay on PRP4, 65%; in the assay with PYK2 it was 0%; with QSK, 0%. For the same molecule, the “%Inh” value with RAF1 is 0%; in the assay on RET, 56%.

Values taken from PMC5540273 (PLoS ONE, 2017).
